The nature of assay [1]: ATG_NF_kB_CIS: Attagene CIS-FACTORIAL HepG2 Assay for human Nuclear Factor Kappa B (NF-kB) (AID 2282991). The conditions noted are these: HepG2 Attagene cis-factorial NF-kB reporter mRNA; actives raise or lower the signal. In short, it runs like this: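 Measures mRNA induction of an NF-kB-responsive cis-element reporter in HepG2 cells transfected with multiple reporter units, sampled 24 h post-dosing; quantified by fluorescence after RT-PCR and capillary electrophoresis, fitted for activation or inhibition against DMSO.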

A short description of assay [2]: ATG_NRF2_ARE_CIS: Attagene CIS-FACTORIAL HepG2 Assay for human Nuclear Factor Erythroid 2 Related Factor 2 (NFR2) response to Antioxidant Response Elements (ARE) (AID 2282992).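 For AC50: reporter mRNA level measured by RT-PCR and capillary electrophoresis fluorescence.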 The conditions noted are these: HepG2 Attagene ARE/NRF2 reporter, transcription factor activity; actives raise or lower the signal. The method in brief: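 HepG2 cells transiently transfected with multiplexed cis-regulated reporter transcription units measure endogenous transcription factor activity. Reporter mRNA at 24 h is quantified by RT-PCR, fluorescent labelling and capillary electrophoresis, with bidirectional fitting relative to DMSO.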

Assay [3] in a line: ATG_Oct_MLP_CIS: Attagene CIS-FACTORIAL HepG2 Assay for human Octamer-Binding Transcription Factor (Oct) (AID 2282993). The conditions noted are these: HepG2 Attagene cis-factorial Oct reporter, mRNA; actives raise or lower the signal. The method in brief:
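Readout is reporter transcript level from RT-PCR with fluorescent primer extension and capillary electrophoresis, fitted in both directions against DMSO. Transfected HepG2 reporter units report endogenous factor activity after 24 h dosing.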

The target of assay [4] is Cellular tumor antigen p53 (Homo sapiens) (UniProt P04637). The assay is described as follows: ATG_p53_CIS: Attagene CIS-FACTORIAL HepG2 Assay for human p53 Transcription Factor (AID 2282994). The conditions noted are these: HepG2 p53 cis-element reporter, Attagene mRNA; actives raise or lower the signal. The method in brief: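 HepG2 cells transiently transfected with multiplexed cis-regulated reporter transcription units read endogenous TF activity. After 24 h compound exposure, reporter mRNA was quantified by RT-PCR, fluorescent labelling, HpaI digestion and capillary electrophoresis; bidirectional fits versus DMSO baseline.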
Cellular tumor antigen p53 (Homo sapiens), sequence (P04637 whole entry, looked up): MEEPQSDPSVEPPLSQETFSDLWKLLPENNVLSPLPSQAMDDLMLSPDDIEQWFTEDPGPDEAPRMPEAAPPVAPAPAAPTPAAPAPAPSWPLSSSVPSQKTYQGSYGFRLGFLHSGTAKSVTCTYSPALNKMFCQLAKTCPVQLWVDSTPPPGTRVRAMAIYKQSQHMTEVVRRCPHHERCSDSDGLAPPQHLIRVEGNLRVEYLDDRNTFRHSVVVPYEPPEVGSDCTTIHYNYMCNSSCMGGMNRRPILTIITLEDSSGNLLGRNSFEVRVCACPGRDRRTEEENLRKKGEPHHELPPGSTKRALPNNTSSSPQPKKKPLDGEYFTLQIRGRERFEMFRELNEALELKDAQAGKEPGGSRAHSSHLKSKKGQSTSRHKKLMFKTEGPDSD

Assay [5] in a line: BSK_3C_TissueFactor: BioMAP Diversity Plus: 3C Assay for Tissue Factor Biomarker Activity (AID 2282997). As to conditions: BioMAP 3C HUVEC, tissue factor biomarker readout; actives raise or lower the signal. In short, it runs like this: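 Dosing of human umbilical vein endothelial cells preceded a 24 h incubation. Tissue Factor was then read by ELISA, with increases and decreases both scored relative to DMSO controls.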

A short description of assay [6]: BSK_3C_uPAR: BioMAP Diversity Plus: 3C Assay for Urokinase-type plasminogen activator receptor (uPAR) Biomarker Activity (AID 2282998). As to conditions: BioMAP 3C HUVEC, uPAR biomarker ELISA; actives raise or lower the signal. In short, it runs like this: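 Cell-surface uPAR on HUVEC (3C system) read by ELISA at 24 h post-treatment, with DMSO as baseline and fitting in both directions. Parallel cultures stained with SRB to flag overt cytotoxicity.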

Assay [7] can be described thus: BSK_3C_VCAM1: BioMAP Diversity Plus: 3C Assay for Vascular cell adhesion molecule 1 (VCAM1) Biomarker Activity (AID 2282999). The conditions noted are these: BioMAP 3C HUVEC, VCAM1 ELISA, cytokine-stimulated; actives raise or lower the signal. The method in brief: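 Endothelial cells from human umbilical vein are treated with test chemical. At 24 h, VCAM-1 is measured by ELISA, and responses in either direction are fitted relative to DMSO.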
On the technique in general: ELISA stands for enzyme-linked immunosorbent assay.

The nature of assay [8]: BSK_4H_Eotaxin3: BioMAP Diversity Plus: 4H Assay for Eotaxin 3 Biomarker Activity (AID 2283000).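 For outcome: CCL26 protein level quantified by ELISA in parallel with SRB cytotoxicity check.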 As to conditions: primary human endothelial cells (HUVEC); actives raise or lower the signal. The method in brief: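 Human umbilical vein endothelial cells (BSK_4H system) dosed with test chemical; Eotaxin-3 (CCL26) measured by ELISA 24 h after dosing. Bidirectional curve fitting relative to DMSO negative control as baseline.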

The target of assay [9] is human Peroxisome Proliferator-activated Receptor alpha (PPARa), PPARA (gene 5465) (UniProt Q07869). The assay is described as follows: ATG_PPARa_TRANS: Attagene TRANS-FACTORIAL HepG2 Assay for human Peroxisome Proliferator-activated Receptor alpha (PPARa) (AID 2283001; active = hit-call score of the fitted dose curve at least 0.9, where 1 is the maximum;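 for AC50: potency for gain of reporter signal over DMSO so agonist or activator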). The method in brief: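 Read-out is fluorescence of reporter cDNA fragments resolved by capillary electrophoresis after RT-PCR. Human HepG2 liver cells carried transfected PPARa-Gal4 chimera and GAL4-UAS reporter units, treated 24 h; activity scored as increase over DMSO.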
human Peroxisome Proliferator-activated Receptor alpha (PPARa), PPARA (gene 5465), sequence (Q07869 whole entry, looked up, the tested form may be a part): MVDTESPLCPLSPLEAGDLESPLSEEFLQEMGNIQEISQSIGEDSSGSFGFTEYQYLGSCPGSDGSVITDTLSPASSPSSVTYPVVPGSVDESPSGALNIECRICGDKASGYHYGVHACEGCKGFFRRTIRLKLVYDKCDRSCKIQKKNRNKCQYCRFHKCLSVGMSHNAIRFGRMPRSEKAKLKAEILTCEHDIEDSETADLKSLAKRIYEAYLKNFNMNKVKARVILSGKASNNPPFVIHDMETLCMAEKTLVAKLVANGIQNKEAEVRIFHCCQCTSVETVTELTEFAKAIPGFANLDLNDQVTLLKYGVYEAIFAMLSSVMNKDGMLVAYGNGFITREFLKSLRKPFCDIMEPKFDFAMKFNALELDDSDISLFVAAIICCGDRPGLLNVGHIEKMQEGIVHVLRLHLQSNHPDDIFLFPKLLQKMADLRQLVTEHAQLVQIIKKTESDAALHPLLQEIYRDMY

Values joined by “and” are separate entries in the source; they are usually repeats but may differ in a detail not shown here. Identical values can stand only once. Inconclusive results are not listed. Some compounds were tested as several samples or in several runs, with calls that do not always agree. Active and inactive are the calls of the source. Rule for the calls, unless noted: active = hit-call score of the fitted dose curve at least 0.9, where 1 is the maximum; inactive = score below 0.9.

With `CC1(C)[C@H](C(=O)O[C@H](C#N)c2cccc(Oc3ccccc3)c2)[C@@H]1/C=C(\Cl)C(F)(F)F`, the compound was classed as inactive in assay [1], in [2], in [3], in assay [4], in assay [5] and in assay [6]. For the same compound, the outcome in assay [7] and in [8] was inactive.

Broadly, the AC50 is the concentration giving half of the maximal activity seen. In the case of `CCOP(=S)(OCC)Oc1ccc(Cl)cc1Cl`, the call in assay [1], in assay [3] and in assay [4] was inactive. The AC50 in assay [2] was 43.7 µM (active).

Turning to `C=C(C)C(=O)OCC(CC)CCCC` (stereo unspecified), the compound was called inactive in assay [1], in assay [2], in [3] and in assay [4].

Turning to `O=c1oc2ccccc2c(O)c1C(CC(O)c1ccc(-c2ccc(Br)cc2)cc1)c1ccccc1` (stereo unspecified), the half-maximal activity concentration (AC50) was 48.4 µM (active) in assay [1]; 7.57 µM (active) in assay [2]; 40.9 µM (active) in assay [3]; 53.2 µM (active) and 21.3 µM (active) in assay [4]; 12.7 µM (active) in [5]; 5.92 µM (active) in assay [6]. Besides, the AC50 is 21.6 µM (active) in [7], 16.9 µM (active) in [8] and 25.3 µM (active) in assay [9]. The result in assay [1], in assay [2], in assay [3] and in assay [9] was inactive.

Regarding `NC(=O)CCl`, the compound was classed as inactive in assay [1], in assay [3], in assay [4], in [5], in [6] and in assay [7]. Moreover, the outcome in assay [8] and in [9] was inactive. Besides, in assay [2], the AC50 is 78.2 µM (active).

Take `CCOP(=O)(OCC)SCCSCC`: the compound was called inactive in assay [1], in assay [2], in [3], in assay [4], in [5] and in assay [6]. Besides, the outcome in [7] and in assay [8] was inactive.

For the compound `O=C1C[C@@H]2OCC=C3CN4CC[C@]56c7ccccc7N1[C@H]5[C@H]2[C@H]3C[C@H]46`, the compound was classed as inactive in assay [1], in assay [2], in assay [3] and in assay [4].

For the compound `Cc1ccccc1OP(=O)(Oc1ccccc1)Oc1ccccc1`, the result in assay [1], in assay [3], in assay [4] and in assay [9] was inactive. For the same compound, the half-maximal activity concentration (AC50) in assay [2] is 12.3 µM (active); in assay [5] it was 20 µM (active); in assay [6], 35.3 µM (active); in assay [7], 20 µM (active); in assay [8] it was 28.7 µM (active).

As for `CC(C)C(C)(N)C#N` (stereo unspecified), the compound was called inactive in assay [1], in assay [2], in assay [3] and in assay [4].

`CCCCC(CC)COC(=O)Cl` (stereo unspecified): the outcome in assay [1] and in assay [2] was inactive.

Regarding `CC(C)(C1CCC(O)CC1)C1CCC(O)CC1` (stereo unspecified), the result in [1], in assay [2], in assay [3] and in [4] was inactive.

Turning to `OCCCCO`, the result in assay [1], in assay [2], in [3], in assay [4], in assay [5] and in [6] was inactive. Moreover, the outcome in assay [7], in assay [8] and in assay [9] was inactive.

Turning to `O=c1[nH]c2ccccc2n1C1CCN(CCCC(c2ccc(F)cc2)c2ccc(F)cc2)CC1`, the compound was classed as inactive in [1], in assay [3] and in [4]. Also, the AC50 in assay [2] was 3.15 µM (active).

For the compound `O=NN1CCCCCC1`, the call in assay [1], in assay [2], in [3] and in assay [4] was inactive.

In the case of `Clc1ccc(C(Cl)(Cl)Cl)cn1`, the compound was called inactive in assay [1], in [2], in assay [3] and in assay [4].

In the case of `C=CC(F)(C(F)(F)F)C(F)(F)C(F)(F)F` (stereo unspecified), the outcome in assay [1], in [2], in [3] and in assay [4] was inactive.

On to `CCOP(=S)(OCC)SCS(=O)(=O)C(C)(C)C`, for which the result in assay [1], in [2], in assay [3], in assay [4], in [5] and in assay [6] was inactive. In addition, the outcome in assay [7] and in assay [8] was inactive.

`CCOC(=O)C(SP(=S)(OC)OC)c1ccccc1` (stereo unspecified): the call in assay [1], in assay [3], in assay [4] and in assay [5] was inactive. Further, the AC50 in [2] is 32 µM (active); in assay [6], 20 µM (active); in [7] it was 25.8 µM (active); in assay [8], 29.1 µM (active).

As to `CCOC(=O)CC(=O)CCl`, the AC50 was 56.8 µM (active) in [1]; 181 µM (active) in assay [2]; 24.3 µM (active) in assay [3]; 148 µM (active) in assay [4]; 0.0141 µM (active) in assay [6]; 20 µM (active) in assay [7]. Besides, in [8], the concentration at half-maximal activity (AC50) is 20 µM (active). For the same compound, the result in assay [5] and in assay [9] was inactive.

For the compound `CC(C)[C@@H](Nc1ccc(C(F)(F)F)cc1Cl)C(=O)OC(C#N)c1cccc(Oc2ccccc2)c1` (stereo partly specified), the compound was called inactive in [1], in assay [3] and in assay [4]. In assay [2], the AC50 was 17.1 µM (active).

For `O=C(CCl)NCO`, the result in [1], in [3], in assay [4], in assay [5], in [6] and in [7] was inactive. Moreover, in assay [8], the result was inactive. Further, the concentration at half-maximal activity (AC50) in assay [2] is 65.2 µM (active).

For the compound `O=C(NC(=O)c1c(F)cccc1F)Nc1ccc(Cl)cc1`, the compound was classed as inactive in assay [1] and in [2].

With `O=NN1CCCCCCC1`, the call in assay [1], in assay [3] and in assay [4] was inactive. Moreover, the AC50 in assay [2] was 114 µM (active).

Take `O=S1OC[C@@H]2[C@H](CO1)[C@]1(Cl)C(Cl)=C(Cl)[C@@]2(Cl)C1(Cl)Cl` (stereo partly specified): the result in assay [1], in [2] and in assay [4] was inactive. Besides, the half-maximal activity concentration (AC50) in [3] was 100 µM (active).

In the case of `[F][Sn]([c]1ccccc1)([c]1ccccc1)[c]1ccccc1`, the half-maximal activity concentration (AC50) was 0.685 µM (active) in assay [1], 0.335 µM (active) in assay [3] and 0.316 µM (active) in assay [4]. Also, the outcome in assay [2] was inactive.

On to `OC(Cc1ccccc1Cl)(Cn1cncn1)C1(Cl)CC1` (stereo unspecified), for which the outcome in [1], in [2], in [3], in assay [5], in assay [7] and in assay [8] was inactive. For the same compound, the AC50 is 30 µM (active) in assay [4] and 16.5 µM (active) in [6].

Turning to `c1ccc(-c2cccc(-c3ccccc3)c2)cc1`, the outcome in [1], in assay [3], in assay [4] and in assay [9] was inactive. The concentration at half-maximal activity (AC50) in assay [2] is 40.9 µM (active); in assay [5], 4.68 µM (active); in [6], 20 µM (active); in assay [7] it was 20 µM (active); in assay [8] it was 20 µM (active).

Take `Cc1ccc2nc3sc(=O)sc3nc2c1`: the outcome in assay [1], in [4], in assay [5] and in assay [9] was inactive. Also, the AC50 in assay [2] was 4.06 µM (active); in [3], 6.95 µM (active); in assay [6], 3.43 µM (active); in assay [7] it was 7.59 µM (active); in assay [8], 5.95 µM (active).

The record behind these values is PubChem BioAssay (EPA / NIEHS).
